The supplement of paper PMC11417369
Over roughly 25,000 sequences, “ln(normalized median fluorescence intensity)” has its median near 9.3; the highest 2% begin near 10. The sample as a whole holds a higher share of the highest values than the screen did.

test system: PF3D7_0420300 AP2 domain 1 (GST-tagged); assay: gcPBM binding intensity (ln(normalized median fluorescence intensity)); higher = stronger DNA binding
In short: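 In this array assay, P. falciparum DNA-binding domains with a GST tag, expressed in E. coli, were applied for 1 h to primer-extended double-stranded 36-bp intergenic genomic probes and negative controls on an Agilent 4 × 180k array. Bound protein was visualised with Alexa488 anti-GST antibody at 488 nm. Binding intensity is the highest Masliner-normalised natural-log median intensity across replicate spots of either probe orientation.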

| Sequence | gcPBM binding intensity (ln) |
| --- | --- |
| TGGAGGTCAGTTCACAGTACCCAGAAACTCTACGAG [XGTACX_site2007] | 8.76 |
| ATATAAATAAACAGGTGTACTATAATGTTCATAGTA [XGTACX_site1553] | 9.47 |
| CATATATATATATATACACACATATATATTTTCTTT [CACACA_site1457] | 9.46 |
| TAAATATATAAATACACACAAACATACATATATATA [CACACA_site4050] | 9.88 |
| GCTTATAAAGGCAGAAGTACTGTATTCCTATATATA [XGTACX_site8865] | 9.22 |
| AATCACCAAATATGTACACACCTTAACATGTTTATA [CACACA_site5180] | 9.64 |
| ACATGTAAATTTACATGTACATGTAACACTTAATAT [XGTACX_site4575] | 9.39 |
| CATATACATACACATACACACATACAGACATACACA [CACACA_site6919] | 9.83 |
| AAAATACACGCATACACACACACACCGACACATATA [CACACA_site4523] | 10.2 |
| GTGCATATCTGATATACACACAATAAAATAGTATGT [CACACA_site7203] | 9.33 |
| ATTGTGCTCATCAGCACACACAACATCATGTAATAA [CACACA_site1863] | 9.47 |
| TTATTATAAATGTTTTGTACGTACATCCGAAAATAA [XGTACX_site2175] | 9.05 |
| AAAAAAAAAAAACACACACACACATACACATACATA [CACACA_site2858] | 10.2 |
| TACACAAAAATAAACACACACACATATAAATAAATA [CACACA_site6599] | 10.2 |
| AACATATACACGAACACACACACATATAAATAAATA [CACACA_site6380] | 9.96 |
| AAAAAATATAAAAAAACACACAAAAAAAAAAAAAAA [CACACA_site1382] | 9.4 |
| AGATAAAAAAAGTACACACACACATATATTTATATA [CACACA_site7437] | 10.1 |
| AAAATATAATATAATGCACACATAAACAAAAAAAAA [CACACA_site8161] | 9.78 |
| TATAAAAATAAAAAAAGTACACATAAAAATATATAT [XGTACX_site5189] | 9.62 |
| AATTAATGGAAACAAGTCAAATGATCTTTATGCATA [TGCATGCA_negctrl_site540] | 9.13 |
| CTAAAAATTTTAATTGCACACCACGTTGGACTATTT [CACACA_site1489] | 9.24 |
| TACACGCATAGACACACACACACACGCATATAAATA [CACACA_site6446] | 10.3 |
| ACATATACATATATATGTACATAAATATATATATAT [XGTACX_site8630] | 9.17 |
| AAAAAAAAAAAAAATACACACAAATAATAAAAATAA [CACACA_site1431] | 9.85 |

| Sequence | gcPBM binding intensity (ln) |
| --- | --- |
| TACATACATACATACACACACACATATAAATACATA [CACACA_site4626] | 10.2 |
| GATAATACATAAATTTATAAGTGGAAGAATAAATAA [CACACA_negctrl_site698] | 9.32 |
| TATTTATACCTATACACACACACACGGATATTTATA [CACACA_site7123] | 10.2 |
| ATATATTTTTTCTTAACACACATATATAAAATAAAA [CACACA_site3500] | 9.24 |
| GTTTTCTAGTGGGGGTGTACATATTTATATTTAATA [XGTACX_site8378] | 10.2 |
| TACATTTAAAAAAAAACACACATATATATATATATA [CACACA_site2535] | 8.99 |
| TTATACTTTGGGTGGTGTACTATATTATGCTTATAA [XGTACX_site1106] | 9.51 |
| CACCCACCCACATACACACACATACACATATATATA [CACACA_site1722] | 10.2 |
| ATATATATGAAACACACACACAAAAAAAAAAAAAAA [CACACA_site3647] | 9.69 |
| TACAAACACCCATATACACACAAAAAAAAAATAAAA [CACACA_site5421] | 9.55 |
| TATACATAGAAACACACACACATAAATAAATATATA [CACACA_site1342] | 10.1 |
| AAGAAAATATAAAATGCACACTATAAATTGTATATA [CACACA_site7928] | 9.51 |
| ATATTGTAAGTAAACACACACACATCTATAGGTATA [CACACA_site6462] | 9.96 |
| ACTTGTAAGAAACACACACACACACCCATATATATA [CACACA_site796] | 10.4 |
| GAATAATCCAAACACACACACACACCCGAATAAATA [CACACA_site482] | 10.2 |
| AAAAAAAAAAGAATAGCACACACACCGATATAAATA [CACACA_site8111] | 10.1 |
| CGCACTAAAAAACACACACACACACCCATATATATA [CACACA_site4152] | 10.3 |
| ATACAGAAAAAAAACACACACACATAATATACATAC [CACACA_site1933] | 10.1 |
| TTACATTATATACATACACACCCACCCACAAAAAAA [CACACA_site8187] | 10.1 |
| ATGTACCTATTTCATACACACACACCCACAAACAAA [CACACA_site8232] | 10 |
| TACACATACAGACATACACACATACACATATACACA [CACACA_site6918] | 9.88 |
| GTATAATATGAACACACACACACACCCAAAAAAAAA [CACACA_site5152] | 10.2 |
| TACACGCAGAAACACACACACACACCCATATATATA [CACACA_site637] | 10.3 |
| TTATTAATTATATATAGTACACATTTCACAGATGGG [XGTACX_site2349] | 9.2 |

| Sequence | gcPBM binding intensity (ln) |
| --- | --- |
| AAAAAAAAAAAAAAAACACACACATACACCCAAAAA [CACACA_site7910] | 9.69 |
| GTCACAAAATAAATTAAACACACAACATCATATATG [CACACA_site8182] | 9.65 |
| TTATATTCTAGAGACACATGCGATTTTTTATTTTAT [TGCATGCA_site649] | 9.42 |
| AATCTAATATAATGCACACATAAAAAAAAATCAAAC [CACACA_site3633] | 9.8 |
| TAGAAGCAGAAACACACACACATACATACACATACA [CACACA_site1467] | 9.99 |
| AAAAAAAACGGACACACACACATTCAATATAAAACA [CACACA_site4189] | 10.2 |
| TTAATTAAATATTATACACACAAAAAAATAATTTTA [CACACA_site96] | 9.27 |
| AACCACATACATATAACACACATATACAATATATAT [CACACA_site8607] | 9.65 |
| AAAGGAGGGAATTTTTCTAGGTGTGGAGTGCTACTC [XGTACX_negctrl_site63] | 9.44 |
| TAACAAAATGTAAATAAACACACATATATATATATA [CACACA_site8352] | 9.37 |
| TGTAAGAAATTGAGCGCACACATACATCTGTGGGAT [CACACA_site4945] | 9.55 |
| ACATATACAAGACACACACACAACGTTTTAATAAAT [CACACA_site7017] | 10.2 |
| AATATGTAGTAATCAAGTACTAATGTCTTAATTCGG [XGTACX_site308] | 9.27 |
| ATTTTTCTTTTATTAACACACATATAAATAAATACA [CACACA_site2876] | 9.22 |
| TGATATTTTATTATTAAAATATATACATATATATAT [CACACA_negctrl_site1456] | 9.26 |
| TAATAAAAATAAAATTGTACTAATAACATTTCATTA [XGTACX_site3703] | 8.94 |
| TAAATATATATTATATGTACTTATATATATATATAT [XGTACX_site4448] | 9.13 |
| TTTCAAAATGTGTAAAATAAAAATAATATCATTACA [TGCATGCA_negctrl_site521] | 9.08 |
| TTTCTAATTTATATCACACACATATTTATATAGTAA [CACACA_site6813] | 9.41 |
| AAAATTAAAAATAACACACACATATATATATTTATA [CACACA_site2776] | 9.84 |
| CGCGCACCCAGACACACACACACACCGATATATATA [CACACA_site8687] | 10.2 |
| TTTATCCTTCTTTTGAGTACTCAAAGAGACCTATAA [XGTACX_site8050] | 8.83 |
| GTTTAACTGTTTTATACACACAATGTATCCAATAAA [CACACA_site5612] | 9.49 |
| AAAAAAAAAACAAATGCATGTAATATAAGAATTACA [TGCATGCA_site908] | 9.27 |

| Sequence | gcPBM binding intensity (ln) |
| --- | --- |
| ACAACATATGTTATCACACACATATAAATATAAATA [CACACA_site7038] | 9.54 |
| CATAAATACATACATACACACATATATATATATATA [CACACA_site2106] | 9.5 |
| GATATATATTAATATACACACACACCGATATATATA [CACACA_site8462] | 10 |
| TTTCCCCCATATAATGAACACACACCCTCCTCATAA [CACACA_site8110] | 9.85 |
| TATAAAAAATAATACACACACATGGCGACAAAATAA [CACACA_site2420] | 10.2 |
| TTTATTTTCCAAAGGGTGCACATAGTTGAAACGATA | 9.2 |
| ACAAATGGAACTCCTACAAAAAATTTCCATAATATT [XGTACX_negctrl_site132] | 9.16 |
| AAAAAAAAAAAACACACACACACACCGAAATATATA [CACACA_site4261] | 10.2 |
| AATAATAAACACAATCAAATAAAATATGAAATATAA [GTGCAC_negctrl_site307] | 9.46 |
| GTGTCAAATTTTATAACACACAAAAGGTTATATAAG [CACACA_site7839] | 9.28 |
| ATTTTTTGGAAAAGAAGTACAATGGATTTATACGTT [XGTACX_site891] | 9.09 |
| TACAGACAGAAATGCACACACATATTTATATTTATA [CACACA_site7139] | 9.75 |
| ATTTATTAAAAGAAATGTACAGAAAATGTTTGGAAT [XGTACX_site7187] | 9.26 |
| ATACTAAAGAAACACACACACATATATATATAGAAT [CACACA_site100] | 10.3 |
| CATATATAAATATATACACACATACATACATACATA [CACACA_site5988] | 9.67 |
| TGATATCTTAAGAAATGTACAAAGATATAACCATTT [XGTACX_site1913] | 9.11 |
| TATAACATATGACACACACACATACATACACAAAAA [CACACA_site6935] | 10.2 |
| AAAAAAATAAAGGATATACACACTAATTATATATAT [CACACA_site2812] | 9.64 |
| TACATAAATACATACATACACACATATATATATATA [CACACA_site2105] | 9.56 |
| TACACCCATGGACACACACACACGCATAAAAAAAAA [CACACA_site4933] | 9.93 |
| ACCCATAAAAAGGATACACACACACCCACCCATATA [CACACA_site8205] | 10.4 |
